Results on 40 compounds are retold here after PubChem BioAssay (NCI).

Molecules are shown by their SMILES. This is part of a sample that, as a whole, favours compounds with a hit. Of some 83,000 tested, about 20% had one in any assay.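 Note: values are percent growth. 100 is the growth of untreated cells, values between 100 and 0 indicate rising inhibition; between -100 and 0 indicates cell death.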 Unmarked numbers belong to inactive results. Active and inactive are the calls of the source.

In this test the test system is NCI-H460 lung. Kind of test: NCI-60 one-dose screen, 48 h (100 = growth as untreated, 0 = no growth, -100 = all killed). Particulars: 10 µM. As to the method:
Growth inhibition of the NCI-H460 human Non-Small Cell Lung tumor cell line is measured as a screen for anti-cancer activity. Cells are grown in 96 well plates and exposed to the test compound for 48 hours. Compounds are tested at a single concentration, which is 10^-5 M for most compounds. The reported endpoint is percent growth (GI% or GIPRCNT), where numbers from 0 - 100% represent growth inhibition, and numbers from -100% - 0 represent cell death. For example, a value of 40 represents 60% growth inhibition. A value of 0 means no net growth occurred over the course of the experiment. A value of -40 indicates 40% of cells at the beginning of the experiment died by the end of the experiment. A value of -100 means all cells are dead at the end of the experiment.
NCI-60 Human Tumor Cell Lines Screen was performed using the standard one-dose NCI protocol, which is described in more detail at https://dtp.cancer.gov/discovery_development/nci-60/default.htm.
Compounds with GIPRCNT values below 10 were considered active. Activity score was based on GIPRCNT using the following formula: […]
Score is 0 for GIPRCNT values of 100 or above, 50 for GIPRCNT values of 0, and 100 for GIPRCNT values of -100.
Take `COc1ccc(-c2csc(NC(=O)CSc3nc(C)c(-c4ccccc4)n3Nc3ccccc3)n2)cc1`: the growth is 43.2%.

Turning to `O=C1/C(=C\c2ccc(Br)cc2)CN(C(=O)c2ccccc2F)C/C1=C\c1ccc(Br)cc1`, the growth was 43.3%.

As for `N#CCCN1C/C(=C/c2ccc(Br)cc2)C(=O)/C(=C/c2ccc(Br)cc2)C1`, the growth is -55.2% (active).

On to `CCN(CC)CCC(CNc1c(C)cnc2cc(Cl)ccc12)c1ccc(Cl)cc1` (stereo not given), for which the growth is 67.7%.

Take `O=C(Nc1ccncc1)C(=O)c1cn(S(=O)(=O)c2ccc(F)cc2)c2ccccc12`: the growth is 74.7%.

On to `CCN1CCN(c2nc3ccccc3c3c(=O)c4ccccc4sc23)CC1`, for which the growth was 20%.

In the case of `CNc1ccc(CSc2ccc(C)cc2)cc1`, the growth was 80.8%.

As to `O=C(CC(NC(=O)OCc1ccccc1)C(=O)OCc1ccccc1)OCc1ccccc1` (stereo not given), the growth is 101%.

As to `O=C1/C(=C\c2ccccc2)CN(C(=O)c2ccccc2F)C/C1=C\c1ccccc1`, the growth is 51.6%.

As for `CCCN(CCC)CCC(O)c1cc2c(c3ccccc13)CCCC2` (stereo not given), the growth is 98.9%.

Consider `O=C(Nc1ccncc1)C(=O)c1cn(S(=O)(=O)c2cccc(Cl)c2)c2ccccc12`, for which the growth was 82.2%.

Regarding `O=S(=O)(NCCNc1nccc(-c2c(-c3ccc(F)cc3)nc3sccn23)n1)c1ccc2ccccc2c1`, the growth is 55%.

On to `COc1cc2c(cc1OC)N(CCO)C1=C(C(=O)OC1)C2c1ccc(Cl)c(Cl)c1` (stereo not given), for which the growth is 104%.

In the case of `Cc1ccc(-c2n[nH]c(=O)c3noc(-c4ccc(C)cc4)c23)cc1`, the growth was 17.3%.

For `COc1cccc(C2C3=C(COC3=O)N(CCO)c3cc(OC)ccc32)c1` (stereo not given), the growth was 0.788% (active).

In the case of `CC(C)=CCc1cc(O)cc2c1OC(C=C(C)C)C1=C2C(=O)C2=C(NCCS2(=O)=O)C1=O` (stereo not given), the growth was 3.29% (active).

As for `O=C(CNC(=O)OCc1ccccc1)NCC(=O)Oc1ccc([N+](=O)[O-])cc1`, the growth is 101%.

As to `C=C1c2c(C)nn(-c3ccc(OC)cc3)c2N(C)C23C[C@@H]1C1(C)c4c(C)nn(-c5ccc(OC)cc5)c4N(C)C(C)(C[C@H]12)C3` (stereo not given in full), the growth is 6.82% (active).

Regarding `COc1cc(OC)cc(-c2cncn2-c2ccc(-c3nc4cc(OC)cc(OC)c4s3)cc2)c1`, the growth was 51.3%.

With `Cc1cc(C)c(CCc2cc(C)c(C)cc2C)cc1C`, the growth was 110%.

As to `O=[N+]([O-])c1cccc(N=Cc2ccc3c(c2)OCO3)c1`, the growth was 120%.

For the compound `COc1ccc(/C=C/C(=O)Nc2ccc(-c3nc4ccc(F)cc4s3)cc2)cc1`, the growth is 99.1%.

For `Cc1cc(Cl)nc(N(CCCNc2ccnc3cc(Cl)ccc23)Cc2cccs2)n1`, the growth was 7.09% (active).

On to `O=C(c1cccs1)c1ccccc1Cc1ccccc1`, for which the growth is 107%.

As to `CCOC(=O)CNC(=O)CCCCSc1ncnc2nc[nH]c12`, the growth was 97%.

For `COc1ccc(-c2cc(/C=C3\C(=O)Nc4ccc(Cl)cc43)[nH]n2)cc1OC`, the growth is 79.9%.

As to `Cn1c(N)c(N=Nc2ccc(S(=O)(=O)Nc3nccs3)cc2)c(=O)n(C)c1=O`, the growth is 109%.

For `CN1CC[C@@H](c2c(O)cc(O)c3c(=O)cc(-c4ccccc4Cl)oc23)[C@@H](O)C1`, the growth was 5.19% (active).

On to `CC1(O)CCC2CC3OC3(C)CCC3OC3(C)CCC1C2(C)C` (stereo not given), for which the growth is 112%.

In the case of `O=C(Cc1csc2nc(-c3ccc(Cl)cc3)cn12)N/N=C/c1ccccc1O`, the growth is 18.5%.

As for `O=C1OCC2=C1C(c1cccc(Cl)c1)c1cc3c(cc1N2CCO)CCC3` (stereo not given), the growth was -12.7% (active).

Regarding `Nc1nc(-c2ccccc2Cl)cc(-c2ccc(Cl)cc2Cl)n1`, the growth is 49.8%.

As to `O=C1OCC2=C1C(c1ccc(Cl)c(Cl)c1)c1cc3c(cc1N2CCO)OCCO3` (stereo not given), the growth is 6.2% (active).

`COc1ccc(NC2=NC(C)(CO)CS2)cc1` (stereo not given): the growth was 100%.

Take `C[N+](C)(C)c1ncnc2nc[nH]c12`: the growth is 104%.

With `Nc1c(C(=O)Nc2ccccc2)sc2nc3c(cc12)C(O)CCC3` (stereo not given), the growth is 11.8%.

In the case of `COc1cc(C)ccc1C(=O)c1ccc(C)cc1OC`, the growth was 5.93% (active).

In the case of `CC(=O)N(C)c1ccc(Nc2ccc(Nc3ccc(N(C)C(C)=O)cc3)c3c2C(=O)c2ccccc2C3=O)cc1`, the growth was 64.9%.

As to `COc1ccc(CN2CCC(N3CCCC3=O)c3cc(Cl)ccc32)cc1` (stereo not given), the growth was 110%.

On to `CCC(=O)N1C/C(=C/c2ccc(Br)cc2)C(=O)/C(=C/c2ccc(Br)cc2)C1`, for which the growth was -46.8% (active).
